# TTR transcr act: increases transthyretin transcription; SH-SY5Y TTR promoter Gaussia luciferase, luminescence; 100% = recombinant luciferase protein wells; 92,000 tested, 1.3% active; activation, % at 16.7 µM; AID 1117267;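 active = activation above the mean of all tested compounds plus 3 SD, cut at about 9.5% in these data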;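 also: cells exposed to compounds for one day before reading; 0% = median of all test compound wells on the plate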
# HuH7 TTR inh: HuH7 TTR transcription inhibition, counter-screen | 1,100 tested, 4% active | shares compounds with TTR transcr act | HuH7 TTR promoter-Gaussia luciferase reporter, luminescence | inhibition, % at 16.7 µM;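 active = average inhibition above the solvent-only control wells' mean plus 3 SD, cut at about 15% in these data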;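 also: 0% = cells with DMSO only and 100% = cells with inhibitor control FD; inhibitors lower well luminescence so higher value means more inhibition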
# TTR up confirm: confirmation of human transthyretin transcription activators; shares compounds with TTR transcr act; SHSY5Y TTR promoter Gaussia luciferase, luminescence; 100% = purified Lucia enzyme wells, no cells; activation, % at 16.7 µM; 1,100 tested, under 10 active;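 active = mean activation above a set limit taken from the earlier primary screen, cut at about 11% in these data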;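 also: 0% = DMSO-treated cells and 100% = recombinant Lucia luciferase without cells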
# * hit, by the source's call. Only a selection was taken, and hits are over-represented in it overall.
SMILES,TTR transcr act,others
O=C(OCCCCSc1nnc(-c2cccc3ccccc23)o1)c1ccc(F)cc1,2,
CC(C)c1cc(-c2n[nH]c(=S)n2Cc2ccccc2)cs1,11*,HuH7 TTR inh=-2;TTR up confirm=-1
CCOC(=O)Nc1sc(NS(=O)(=O)c2ccccc2)nc1C,10*,HuH7 TTR inh=-19;TTR up confirm=2
Cc1cc(NC(=O)CSc2n[nH]c(-c3cccs3)n2)no1,4,
CCN(C[C@H]1N[C@@](Cc2ccccc2)(C(=O)OC)[C@H]2C(=O)N(Cc3ccccc3)C(=O)[C@@H]12)C(=O)COC,0,
COC(=O)[C@]12C[C@H](CC(=O)N3CCN(C(=O)C4CC4)CC3)C(=O)N(Cc3cccc4ccccc34)C1=C[C@H](C(C)C)O[C@@H]2C1CC1,-1,
Cc1sccc1/C=N/NC(=O)c1cccc2ccccc12,-2,
CCCCCCCCN1C(=O)[C@@H](CC(=O)N2CCSCC2)C[C@@]2(C(=O)OC)C1=C[C@H](C(C)C)O[C@@H]2C1CC1,-1,
COc1ccc(NC(=O)c2cc(C)on2)cc1,13*,HuH7 TTR inh=7;TTR up confirm=-1
C[C@H]1[C@@H](NCc2cccs2)CC[C@@]23CCCN2C(=O)CCC[C@@H]13,1,
O=C1c2ccccc2C(O)N1c1ccccc1 (stereo not drawn),0,
COc1ccccc1NC(=O)CCC(=O)c1ccc(-c2ccccc2)cc1,-3,
O=C(c1ccc2c(c1)OCO2)N1CCN(c2ccccc2)CC1,6,
c1ccc2c(CSc3ncnc4nc[nH]c34)cccc2c1,1,
COc1ccc(C2(C)NC(=O)N(CC(=O)Nc3ccc4c(c3)OCO4)C2=O)cc1OC (stereo not drawn),15*,HuH7 TTR inh=-12;TTR up confirm=1
CC(=O)O[C@H](COc1c2ccoc2cc2oc(=O)ccc12)C(C)(C)O,-1,
COC(=O)[C@]12C[C@H](CC(=O)NCCc3ccccc3OC)C(=O)N(Cc3ccc(Cl)cc3Cl)C1=C[C@H](C(C)C)O[C@@H]2C1CC1,3,
COc1cccc(C(=O)NCc2cccnc2)c1,-2,
CC(=O)c1cc(-c2cccc(CO)c2)c(=O)n2c1CCC2,1,
Clc1ccccc1OCCCCN1CCCCC1,-1,
C=CCOc1ccc(/C=C2\SC(=S)N(C(C(=O)O)c3ccccc3)C2=O)cc1 (stereo not drawn),0,
C[C@]12C(=O)N(c3cccc(Cl)c3)C(=O)N1[C@@H]1c3ccccc3OC[C@@H]1[C@H]2c1ccccc1,3,
CC(C)(C)OC(=O)N1CCC(N[C@@H](Cc2ccccc2)C(=O)NCCc2c[nH]c3ccccc23)(C(=O)NC2CCCCC2)CC1,2,
COC(=O)[C@]1(CC(C)C)N[C@H](c2ccc(-c3ccc(F)cc3)c(OC)c2)[C@@H]2C(=O)N(C)C(=O)[C@@H]21,13*,HuH7 TTR inh=-11;TTR up confirm=0
Cc1cccc(/C(N)=N/OC(=O)Cc2cccc3ccccc23)c1,2,
SMILES,TTR transcr act,others
C=CCN1C(=O)[C@@H](CC(=O)N2CCCC2)[C@]2(C(=O)OC)CCCCC=C12,2,
Cc1ccc(S(=O)(=O)N2CC3(COC(C)(C)OC3)C[C@H]2CON2C(C)(C)CCCC2(C)C)cc1,-1,
O=S1(=O)c2c(cccc2N2CCC[C@@H]2CO)OCCCN1C1CC1,0,
NC(=NCCc1ccccc1)NS(=O)(=O)c1cccs1,19*,HuH7 TTR inh=-8;TTR up confirm=0
C[C@H]1[C@@H](OC(=O)NCc2cccc(Cl)c2)CC[C@@]23CCCN2C(=O)CCC[C@@H]13,1,
CCCNC(=O)c1ccc(SC)cc1OC,2,
Clc1cc2nc3ccccn3c2cc1Cl,13*,HuH7 TTR inh=-15;TTR up confirm=2
O=C(O)c1ccc(/C=N/NC(=O)c2ccc(NS(=O)(=O)c3cccs3)cc2)cc1,4,
CCOC(=O)c1sc(N)nc1-c1ccccc1,1,
CCCCNC(=O)C1(C)CCC(=O)N1CCOC (stereo not drawn),13*,HuH7 TTR inh=-8;TTR up confirm=-1
COP(=O)(OC)C(Cc1ccccc1)NC(=O)CNC(=O)OCc1ccccc1 (stereo not drawn),2,
CCCCNC(=O)C[C@H]1C[C@@]2(C(=O)OC)C(=C[C@H](C3CCCC3)O[C@@H]2C)N(Cc2cccc3ccccc23)C1=O,0,
COc1ccc(NC(=O)CCNC(=O)c2ccccc2)cc1S(N)(=O)=O,31*,HuH7 TTR inh=-12;TTR up confirm=0
O=C(NCCc1c[nH]c2ccccc12)OCc1cn(-c2ccccc2Cl)nn1,1,
CCOc1ccc(CCNC(=O)c2ccc3[nH]ccc3c2)cc1OCC,0,
NC(=O)C1CCN(c2ncc(Br)s2)CC1,5,
COc1ccc(OCC(=O)Nc2ccccc2OC)cc1,6,
CCN1CCCCC(NC(=O)c2ccc(F)cc2)C1=O (stereo not drawn),-1,

# Screens: PubChem, The Scripps Research Institute Molecular Screening Center
